What follows are molecules tested on HepG2 (assay: GSK_TCMDC: Percent inhibition of human HepG2 cell line. Test compounds present at 10uM.).
Format: functional

SMILES	Inhibition [%]
COc1ccc2c(=NN=Cc3ccc(F)cc3)cc(C)[nH]c2c1	4
COc1ccc(C2CC(c3cccs3)=NN2C(=O)COc2cccc(C(C)=O)c2)cc1OC (stereo not given)	10
Br.CCC(CCON1C(N)=NC(N)=NC1(C)C)c1ccc(Cl)c(Cl)c1 (stereo not given)	68
CC1CN(c2ccc3occ(C(=O)Nc4ccc(-c5ccncc5)c(Cl)c4)c3c2)CC(C)N1C.Cl (stereo not given)	14
O=C(O)C(F)(F)F.O=C1CCCN1CCCNCc1cccc(-c2ccc(-c3nc4ccccc4[nH]3)s2)c1	0
CC12CCC(C(=O)N(CC(O)Cn3c4ccc(Cl)cc4c4cc(Cl)ccc43)C1=O)C2(C)C (stereo not given)	0
O=C(/C=C/C=C/c1ccc(Cl)c(Cl)c1)NCCCCCN1CCCC2CCCCC21 (stereo not given)	41
Cn1nc(C(=O)N2CCC(c3[nH]ncc3Cc3ccccc3)CC2)c2ccccc2c1=O	5
NC1=NC(c2ccccc2)(c2ccccc2)C(=O)N1CCCCc1ccccn1	10
COc1ccccc1NC(=O)Nc1cccc(-c2cccc(-c3nc4cc(C(F)(F)F)ccc4[nH]3)c2)c1	21
CS(=O)(=O)c1ccc2c(c1)CCN(CCC1CCC(NC(=O)C(=Cc3cccc(C#N)c3)c3ccc(-c4ccccc4)cc3)CC1)CC2 (stereo not given)	24
Cc1cc(C(F)(F)F)n2nc(C(=O)N(C)Cc3cncn3Cc3ccc(F)cc3)cc2n1	0
Cc1cc(CNCCCCCCNCc2cccc([N+](=O)[O-])c2)ccc1O	13
Cn1c(-c2ccccc2)cc2c3c(=O)cc(C(F)(F)F)[nH]c3ccc21	21
O=C(NCCCCCN1CCC(c2c[nH]c3ccccc23)CC1)Nc1ccc(Cl)cc1Cl	71
CCC(CC)OC(=O)C(C)c1cccc(C(=O)c2ccccc2)c1 (stereo not given)	0
CCn1c2ccccc2c2cc(C=NN=c3cc(C)[nH]c4ccccc34)ccc21	19
CC(=O)Nc1ccc(CN2CCc3ccc(NS(=O)(=O)c4ccc(-c5cccc(C(F)(F)F)c5)cc4)cc3CC2)s1	23
CCCCCCN1CCCN(Cc2ccc(C(=O)Nc3ccc(F)c(F)c3)cc2)CC1.O=C(O)C(F)(F)F	50
CCCCCNC(=N)c1ccc(OCCCCCOc2ccc(C(=N)NCCCCC)cc2)cc1.Cl	3
COc1ccc(/N=C(\N)Nc2ccccc2)nc1Cc1ccccc1	17
Cc1ccc(Nc2nccc(Nc3ccc4c(C)n[nH]c4c3)n2)cc1F.Cl	6
CCC(Nc1noc(-c2c(-c3ccccc3)noc2C)n1)c1ccccc1 (stereo not given)	4
CCCCN(CCCC)CCCN(CCCN(CCCC)CCCC)c1cc(C)nc(Nc2ccc3cc(Br)ccc3c2)n1.Cl	52
COc1ccc2c(NN=Cc3ccccc3F)ccnc2c1	15
